According to PubChem BioAssay (EPA / NIEHS):
Inconclusive results are not listed. Activity calls are given as the source filed them. How the source made its calls, unless noted: active means hit-call score of the fitted dose curve at least 0.9, where 1 is the maximum; inactive means score below 0.9.

Experiments:
[1] = BSK_3C_uPAR: BioMAP Diversity Plus: 3C Assay for Urokinase-type plasminogen activator receptor (uPAR) Biomarker Activity (AID 2282998); settings: BioMAP 3C HUVEC, uPAR biomarker ELISA; actives raise or lower the signal
Summary of the method: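 Readout: ELISA for surface uPAR. System: human umbilical vein endothelial primary cells, 24 h after chemical exposure. Analysis: bidirectional fit, DMSO baseline.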

[2] = BSK_3C_VCAM1: BioMAP Diversity Plus: 3C Assay for Vascular cell adhesion molecule 1 (VCAM1) Biomarker Activity (AID 2282999); settings: BioMAP 3C HUVEC, VCAM1 ELISA, cytokine-stimulated; actives raise or lower the signal
Summary of the method: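 Human umbilical vein endothelial cells were dosed with compound for 24 h, after which cell-surface VCAM-1 was quantified by ELISA. Bidirectional curve fitting used DMSO as negative control and activity baseline.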

[3] = BSK_4H_Eotaxin3: BioMAP Diversity Plus: 4H Assay for Eotaxin 3 Biomarker Activity (AID 2283000); settings: primary human endothelial cells (HUVEC); actives raise or lower the signal
Summary of the method: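 Chemicals were added to human umbilical vein endothelium cultures, and Eotaxin-3 was quantified by ELISA at 24 h. Values were derived by bidirectional fitting with DMSO serving as negative control and activity baseline.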

[4] = biological target: human Peroxisome Proliferator-activated Receptor delta (PPARd), PPARD (gene 5467) (UniProt Q03181); experiment: ATG_PPARd_TRANS: Attagene TRANS-FACTORIAL HepG2 Assay for human Peroxisome Proliferator-activated Receptor delta (PPARd) (AID 2283002; active means hit-call score of the fitted dose curve at least 0.9, where 1 is the maximum)
Summary of the method: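 Measured quantity: GAL4-UAS reporter transcript induction in HepG2 after 24 h chemical dosing, with NR-Gal4 chimeras supplied by transient transfection. Detection by RT-PCR and capillary electrophoresis; upward fit against DMSO.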

[5] = read-out: Intercellular Adhesion Molecule 1 (ICAM1), ICAM1 (gene 3383); experiment: BSK_3C_ICAM1: BioMAP Diversity Plus: 3C Assay for Intercellular Adhesion Molecule 1 (ICAM1) Biomarker Activity (AID 2283003); settings: primary human endothelial cells (HUVEC); actives raise or lower the signal
Summary of the method: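 Human vascular endothelial primary cells, 3C conditions, 24 h treatment. ICAM-1 by ELISA.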

[6] = BSK_3C_Proliferation: Cell Proliferation Assessment in the BioMAP Diversity Plus: 3C Assay (AID 2283006); settings: primary human endothelial cells (HUVEC);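 on AC50: potency may reflect either rise or fall in cell number versus DMSO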
Summary of the method: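 Proliferation of human vascular endothelial primary cells after 48 h dosing, quantified as SRB-stained protein at 560 nm relative to DMSO.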

[7] = biological target: Peroxisome proliferator-activated receptor gamma (Homo sapiens) (UniProt P37231); experiment: ATG_PPARg_TRANS: Attagene TRANS-FACTORIAL HepG2 Assay for human Peroxisome Proliferator-activated Receptor-gamma (PPARg) (AID 2283007; active means hit-call score of the fitted dose curve at least 0.9, where 1 is the maximum)
Sequence of Peroxisome proliferator-activated receptor gamma (Homo sapiens) (P37231 whole entry, looked up, the tested form may be a part): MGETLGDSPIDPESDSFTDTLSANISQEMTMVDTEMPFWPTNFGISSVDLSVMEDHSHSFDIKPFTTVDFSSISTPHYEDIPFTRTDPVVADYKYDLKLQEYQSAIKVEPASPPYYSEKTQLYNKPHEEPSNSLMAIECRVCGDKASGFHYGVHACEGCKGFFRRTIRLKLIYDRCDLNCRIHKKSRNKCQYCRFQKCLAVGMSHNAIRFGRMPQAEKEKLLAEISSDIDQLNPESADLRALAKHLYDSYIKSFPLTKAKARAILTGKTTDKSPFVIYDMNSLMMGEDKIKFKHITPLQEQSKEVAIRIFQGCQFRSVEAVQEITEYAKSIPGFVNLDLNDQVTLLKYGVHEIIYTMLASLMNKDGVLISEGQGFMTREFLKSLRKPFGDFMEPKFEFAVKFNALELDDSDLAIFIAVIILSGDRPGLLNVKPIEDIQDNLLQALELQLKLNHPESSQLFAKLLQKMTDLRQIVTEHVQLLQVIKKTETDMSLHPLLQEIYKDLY
Summary of the method: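 Transient transfection of HepG2 with GAL4-UAS-driven reporter units; chemical dosing 24 h; total RNA → oligo(dT) RT → PCR with reporter primers → 6-FAM primer extension → HpaI digest 2 h 37 C → capillary electrophoresis. Positive direction vs DMSO.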

[8] = biological target: Nuclear receptor subfamily 1 group I member 2 (Homo sapiens) (UniProt O75469); experiment: ATG_PXR_TRANS: Attagene TRANS-FACTORIAL HepG2 Assay for human Pregnane X Receptor (PXR) (AID 2283008; active means hit-call score of the fitted dose curve at least 0.9, where 1 is the maximum)
Sequence of Nuclear receptor subfamily 1 group I member 2 (Homo sapiens) (O75469 whole entry, looked up, the tested form may be a part): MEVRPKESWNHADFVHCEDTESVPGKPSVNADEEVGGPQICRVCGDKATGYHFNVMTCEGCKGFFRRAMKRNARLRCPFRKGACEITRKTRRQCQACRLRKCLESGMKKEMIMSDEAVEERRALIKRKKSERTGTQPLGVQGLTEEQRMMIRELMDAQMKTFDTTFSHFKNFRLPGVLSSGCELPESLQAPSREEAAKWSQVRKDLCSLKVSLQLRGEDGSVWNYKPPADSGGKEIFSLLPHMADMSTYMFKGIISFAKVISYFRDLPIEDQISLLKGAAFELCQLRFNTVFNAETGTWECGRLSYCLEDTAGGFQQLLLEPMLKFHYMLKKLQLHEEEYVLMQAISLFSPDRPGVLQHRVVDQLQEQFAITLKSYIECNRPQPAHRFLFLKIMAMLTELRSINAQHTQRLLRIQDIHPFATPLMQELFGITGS
Summary of the method: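 Fluorescence intensity of FAM-labelled, HpaI-digested reporter amplicons, separated by capillary electrophoresis, quantifies induction. HepG2 cells with PXR-Gal4 trans-reporter system were exposed 24 h; DMSO defines baseline.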

[9] = biological target: human Retinoid X Receptor beta (RXRb), RXRB (gene 6257) (UniProt P28702); experiment: ATG_RXRb_TRANS: Attagene TRANS-FACTORIAL HepG2 Assay for human Retinoid X Receptor beta (RXRb) (AID 2283013; active means hit-call score of the fitted dose curve at least 0.9, where 1 is the maximum)
Sequence of human Retinoid X Receptor beta (RXRb), RXRB (gene 6257) (P28702 whole entry, looked up): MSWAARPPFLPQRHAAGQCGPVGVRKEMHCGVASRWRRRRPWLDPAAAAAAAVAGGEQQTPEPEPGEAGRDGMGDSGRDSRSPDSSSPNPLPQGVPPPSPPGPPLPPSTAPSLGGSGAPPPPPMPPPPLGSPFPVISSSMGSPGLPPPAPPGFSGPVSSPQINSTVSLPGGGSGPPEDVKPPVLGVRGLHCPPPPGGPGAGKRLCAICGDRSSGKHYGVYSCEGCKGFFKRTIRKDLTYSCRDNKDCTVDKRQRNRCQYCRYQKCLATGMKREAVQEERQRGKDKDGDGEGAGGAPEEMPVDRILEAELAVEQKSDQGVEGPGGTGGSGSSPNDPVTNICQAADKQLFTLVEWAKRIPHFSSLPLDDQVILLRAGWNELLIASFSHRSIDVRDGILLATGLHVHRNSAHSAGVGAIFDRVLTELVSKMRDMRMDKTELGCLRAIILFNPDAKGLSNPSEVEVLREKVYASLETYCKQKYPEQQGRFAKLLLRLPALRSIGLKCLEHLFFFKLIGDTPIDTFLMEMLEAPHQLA
Summary of the method: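 Multiplexed TRANS reporter assay in HepG2; 24 h dosing; reporter mRNA by RT-PCR/CE fluorescence; gain-of-signal relative to DMSO.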

[10] = read-out: E-selectin (Homo sapiens) (UniProt P16581); experiment: BSK_3C_Eselectin: BioMAP Diversity Plus: 3C Assay for Eselectin Biomarker Activity (AID 2283015); settings: primary human endothelial cells (HUVEC); actives raise or lower the signal
Summary of the method: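 ELISA read-out of E-selectin on endothelial monolayers after 24 h chemical treatment. Human umbilical vein primary cells served as the system, with DMSO defining baseline activity for bidirectional fitting.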

[11] = read-out: Interleukin-1 alpha (IL1a), IL1A (gene 3552); experiment: BSK_BE3C_IL1a: BioMAP Diversity Plus: BE3C Assay for Interleukin-1 alpha (IL1a) Biomarker Activity (AID 2283016); settings: primary human bronchial epithelial cells; actives raise or lower the signal
Summary of the method: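 Cultures of primary human bronchial epithelial cells receive test chemical. After 24 h, IL-1a is quantified by ELISA, while parallel wells are fixed in TCA and SRB-stained for total protein. Changes in either direction are fitted relative to DMSO.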

[12] = read-out: Monocyte Chemoattractant Protein-1 (MCP1), CCL2 (gene 6347); experiment: BSK_3C_MCP1: BioMAP Diversity Plus: 3C Assay for Monocyte Chemoattractant Protein-1 (MCP1) Biomarker Activity (AID 2283017); settings: primary human endothelial cells (HUVEC); actives raise or lower the signal
Summary of the method: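 ELISA read-out of MCP-1 from human umbilical vein endothelial cell cultures harvested 24 h post-dosing. Gain or loss of signal was fitted relative to DMSO.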

[13] = read-out: Human Leukocyte Antigen - DR isotype (HLADR), HLA-DRA (gene 3122); experiment: BSK_3C_HLADR: BioMAP Diversity Plus: 3C Assay for Human Leukocyte Antigen - DR isotype (HLADR) Biomarker Activity (AID 2283019); settings: primary human endothelial cells (HUVEC); actives raise or lower the signal
Summary of the method: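 ELISA readout of surface HLA-DR on human umbilical vein endothelium, taken 24 h after chemical treatment. Gain- and loss-of-signal were both fitted relative to DMSO.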

[14] = biological target: human Retinoic Acid Receptor beta (RARb), RARB (gene 5915) (UniProt P10826); experiment: ATG_RARb_TRANS: Attagene TRANS-FACTORIAL HepG2 Assay for human Retinoic Acid Receptor beta (AID 2283004; active means hit-call score of the fitted dose curve at least 0.9, where 1 is the maximum)
Sequence of human Retinoic Acid Receptor beta (RARb), RARB (gene 5915) (P10826 whole entry, looked up): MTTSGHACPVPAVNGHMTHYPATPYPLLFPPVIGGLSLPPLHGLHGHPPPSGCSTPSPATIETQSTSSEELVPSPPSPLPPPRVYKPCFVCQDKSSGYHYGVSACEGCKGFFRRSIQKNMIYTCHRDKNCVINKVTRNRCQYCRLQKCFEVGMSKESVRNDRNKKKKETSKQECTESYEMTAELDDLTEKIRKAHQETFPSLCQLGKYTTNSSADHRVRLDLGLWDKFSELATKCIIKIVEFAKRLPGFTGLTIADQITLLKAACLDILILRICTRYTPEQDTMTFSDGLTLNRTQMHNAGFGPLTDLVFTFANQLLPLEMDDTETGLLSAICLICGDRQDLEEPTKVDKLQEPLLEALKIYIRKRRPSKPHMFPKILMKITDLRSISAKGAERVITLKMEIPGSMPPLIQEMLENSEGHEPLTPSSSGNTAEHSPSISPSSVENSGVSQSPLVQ
Summary of the method: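 Transient transfection of HepG2 with multiple reporter units → chemical dosing, 24 h → total RNA isolation → RT with oligo(dT) → reporter-specific PCR, 6-FAM primer extension, HpaI digest → capillary electrophoresis. Positive direction vs DMSO control.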

[15] = biological target: human RAR-related Orphan Receptor beta (RORb), RORB (gene 6096) (UniProt Q92753); experiment: ATG_RORb_TRANS: Attagene TRANS-FACTORIAL HepG2 Assay for human RAR-related Orphan Receptor beta (RORb) (AID 2283010; active means hit-call score of the fitted dose curve at least 0.9, where 1 is the maximum)
Sequence of human RAR-related Orphan Receptor beta (RORb), RORB (gene 6096) (Q92753 whole entry, looked up, the tested form may be a part): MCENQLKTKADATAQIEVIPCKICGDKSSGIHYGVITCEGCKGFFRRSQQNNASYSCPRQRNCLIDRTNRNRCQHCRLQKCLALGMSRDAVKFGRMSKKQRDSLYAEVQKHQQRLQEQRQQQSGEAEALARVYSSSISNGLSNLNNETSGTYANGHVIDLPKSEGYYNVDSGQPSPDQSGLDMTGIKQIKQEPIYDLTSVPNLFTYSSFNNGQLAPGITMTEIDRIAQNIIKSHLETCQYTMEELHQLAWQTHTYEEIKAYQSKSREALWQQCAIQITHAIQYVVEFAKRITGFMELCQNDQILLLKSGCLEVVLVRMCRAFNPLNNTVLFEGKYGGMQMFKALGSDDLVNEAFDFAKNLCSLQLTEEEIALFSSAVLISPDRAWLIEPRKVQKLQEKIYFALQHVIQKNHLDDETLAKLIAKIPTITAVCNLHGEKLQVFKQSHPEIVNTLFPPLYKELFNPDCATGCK
Summary of the method: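 In this TRANS-format test, human HepG2 cells express chimeric NR-Gal4 fusion proteins driving GAL4-UAS reporters. After 24 h dosing, reporter transcripts are measured by fluorescent RT-PCR/capillary electrophoresis, with DMSO as negative control.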

[16] = biological target: human RAR-related Orphan Receptor gamma (RORg), RORC (gene 6097) (UniProt P51449); experiment: ATG_RORg_TRANS: Attagene TRANS-FACTORIAL HepG2 Assay for human RAR-related Orphan Receptor gamma (RORg) (AID 2283011; active means hit-call score of the fitted dose curve at least 0.9, where 1 is the maximum)
Sequence of human RAR-related Orphan Receptor gamma (RORg), RORC (gene 6097) (P51449 whole entry, looked up, the tested form may be a part): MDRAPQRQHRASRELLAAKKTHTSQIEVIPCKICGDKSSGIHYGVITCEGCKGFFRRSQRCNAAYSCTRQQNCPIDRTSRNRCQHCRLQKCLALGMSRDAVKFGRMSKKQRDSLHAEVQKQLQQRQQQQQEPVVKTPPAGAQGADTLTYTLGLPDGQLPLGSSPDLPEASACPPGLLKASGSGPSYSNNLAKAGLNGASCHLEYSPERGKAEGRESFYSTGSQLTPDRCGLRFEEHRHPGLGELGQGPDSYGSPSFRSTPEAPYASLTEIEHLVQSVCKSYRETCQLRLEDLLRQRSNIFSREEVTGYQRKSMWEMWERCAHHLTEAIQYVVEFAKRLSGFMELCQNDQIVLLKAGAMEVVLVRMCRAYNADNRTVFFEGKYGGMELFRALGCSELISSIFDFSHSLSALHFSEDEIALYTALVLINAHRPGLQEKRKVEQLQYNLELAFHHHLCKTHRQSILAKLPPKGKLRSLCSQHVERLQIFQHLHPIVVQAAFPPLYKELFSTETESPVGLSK
Summary of the method: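 First, HepG2 liver cells were transfected with GAL4-UAS-driven reporter constructs and the RORg-Gal4 fusion. Next, they were treated with chemical for 24 h. Finally, reporter mRNA was quantified by RT-PCR and capillary electrophoresis, with upward activity fitted against DMSO.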

[17] = biological target: Retinoic acid receptor RXR-alpha (Homo sapiens) (UniProt P19793); experiment: ATG_RXRa_TRANS: Attagene TRANS-FACTORIAL HepG2 Assay for human Retinoid X Receptor alpha (RXRa) (AID 2283012; active means hit-call score of the fitted dose curve at least 0.9, where 1 is the maximum)
Sequence of Retinoic acid receptor RXR-alpha (Homo sapiens) (P19793 whole entry, looked up, the tested form may be a part): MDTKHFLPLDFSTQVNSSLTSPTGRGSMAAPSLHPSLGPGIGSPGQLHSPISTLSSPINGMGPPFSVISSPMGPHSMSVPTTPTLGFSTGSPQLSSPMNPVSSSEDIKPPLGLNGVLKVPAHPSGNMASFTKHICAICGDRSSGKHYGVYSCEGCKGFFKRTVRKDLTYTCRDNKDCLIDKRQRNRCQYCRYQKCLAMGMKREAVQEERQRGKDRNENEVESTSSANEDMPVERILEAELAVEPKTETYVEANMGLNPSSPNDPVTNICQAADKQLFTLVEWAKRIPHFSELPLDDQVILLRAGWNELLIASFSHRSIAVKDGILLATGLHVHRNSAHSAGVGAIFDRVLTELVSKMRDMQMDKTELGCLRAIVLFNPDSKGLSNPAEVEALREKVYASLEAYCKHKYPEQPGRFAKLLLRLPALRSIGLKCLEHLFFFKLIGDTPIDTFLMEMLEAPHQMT
Summary of the method: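 Cells (HepG2) carried transiently transfected GAL4-responsive reporter units. Following a 24 h chemical incubation, reporter mRNA induction was read via RT-PCR fragment analysis; DMSO served as negative control and baseline.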

[18] = biological target: human Thyroid Receptor alpha (THRa1), THRA (gene 7067) (UniProt P10827); experiment: ATG_THRa1_TRANS: Attagene TRANS-FACTORIAL HepG2 Assay for human Thyroid Receptor alpha (THRa1) (AID 2283014; active means hit-call score of the fitted dose curve at least 0.9, where 1 is the maximum)
Sequence of human Thyroid Receptor alpha (THRa1), THRA (gene 7067) (P10827 whole entry, looked up, the tested form may be a part): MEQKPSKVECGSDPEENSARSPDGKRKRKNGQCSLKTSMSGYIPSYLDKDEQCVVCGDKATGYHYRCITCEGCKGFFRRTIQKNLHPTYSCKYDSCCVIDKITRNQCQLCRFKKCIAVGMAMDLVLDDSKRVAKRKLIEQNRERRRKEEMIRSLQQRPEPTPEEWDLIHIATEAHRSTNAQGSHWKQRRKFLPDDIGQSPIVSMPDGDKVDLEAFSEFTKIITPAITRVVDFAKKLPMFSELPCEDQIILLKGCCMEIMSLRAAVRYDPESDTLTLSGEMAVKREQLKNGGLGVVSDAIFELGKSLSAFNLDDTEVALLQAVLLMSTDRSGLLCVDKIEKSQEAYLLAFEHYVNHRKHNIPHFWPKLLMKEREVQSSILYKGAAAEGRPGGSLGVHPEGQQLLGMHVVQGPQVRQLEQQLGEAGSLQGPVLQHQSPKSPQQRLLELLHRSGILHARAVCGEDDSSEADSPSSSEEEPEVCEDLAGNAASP
Summary of the method: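 Reporter transcript induction, read by capillary electrophoresis of 6-FAM-labelled RT-PCR products, reflects activity of a transfected THRa1-Gal4 fusion in HepG2 liver cells. Cells were dosed for 24 h; activity was fitted in the positive direction against DMSO.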

[19] = read-out: Monocyte Chemoattractant Protein-1 (MCP1), CCL2 (gene 6347); experiment: BSK_4H_MCP1: BioMAP Diversity Plus: 4H Assay for Monocyte Chemoattractant Protein-1 (MCP1) Biomarker Activity (AID 2283018); settings: primary human endothelial cells (HUVEC); actives raise or lower the signal
Summary of the method: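 Readout: MCP-1 ELISA on compound-treated HUVEC, sampled 24 h post-dosing. Baseline and negative control DMSO; bidirectional fit. Overt toxicity checked alongside by sulforhodamine B protein staining at time of biomarker measurement.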

[20] = biological target: Retinoic acid receptor alpha (Homo sapiens) (UniProt P10276); experiment: ATG_RARa_TRANS: Attagene TRANS-FACTORIAL HepG2 Assay for human Retinoic Acid Receptor alpha (RARa) (AID 2283005; active means hit-call score of the fitted dose curve at least 0.9, where 1 is the maximum)
Sequence of Retinoic acid receptor alpha (Homo sapiens) (P10276 whole entry, looked up, the tested form may be a part): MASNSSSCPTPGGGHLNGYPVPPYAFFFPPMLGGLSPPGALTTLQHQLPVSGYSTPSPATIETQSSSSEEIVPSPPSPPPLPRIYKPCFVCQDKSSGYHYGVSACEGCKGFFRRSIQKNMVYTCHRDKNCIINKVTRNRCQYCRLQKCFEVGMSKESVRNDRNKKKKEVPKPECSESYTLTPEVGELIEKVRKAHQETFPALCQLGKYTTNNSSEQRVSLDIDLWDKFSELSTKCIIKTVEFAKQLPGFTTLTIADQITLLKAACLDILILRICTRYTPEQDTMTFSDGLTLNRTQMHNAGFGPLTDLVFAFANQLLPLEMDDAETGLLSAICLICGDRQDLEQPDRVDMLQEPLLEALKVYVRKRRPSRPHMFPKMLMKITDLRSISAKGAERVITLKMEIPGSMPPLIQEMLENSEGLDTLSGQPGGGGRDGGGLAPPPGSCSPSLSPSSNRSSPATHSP
Summary of the method: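 HepG2 cells transiently transfected with multiple reporter units expressing chimeric RARα-GAL4 fusion, with GAL4-UAS-driven reporters. After 24 h compound exposure, reporter mRNA induction quantified by RT-PCR and capillary electrophoresis with fluorescent labeling; gain-of-signal fitted relative to DMSO control.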

Measured: AC50

Sequence of E-selectin (Homo sapiens) (P16581 whole entry, looked up): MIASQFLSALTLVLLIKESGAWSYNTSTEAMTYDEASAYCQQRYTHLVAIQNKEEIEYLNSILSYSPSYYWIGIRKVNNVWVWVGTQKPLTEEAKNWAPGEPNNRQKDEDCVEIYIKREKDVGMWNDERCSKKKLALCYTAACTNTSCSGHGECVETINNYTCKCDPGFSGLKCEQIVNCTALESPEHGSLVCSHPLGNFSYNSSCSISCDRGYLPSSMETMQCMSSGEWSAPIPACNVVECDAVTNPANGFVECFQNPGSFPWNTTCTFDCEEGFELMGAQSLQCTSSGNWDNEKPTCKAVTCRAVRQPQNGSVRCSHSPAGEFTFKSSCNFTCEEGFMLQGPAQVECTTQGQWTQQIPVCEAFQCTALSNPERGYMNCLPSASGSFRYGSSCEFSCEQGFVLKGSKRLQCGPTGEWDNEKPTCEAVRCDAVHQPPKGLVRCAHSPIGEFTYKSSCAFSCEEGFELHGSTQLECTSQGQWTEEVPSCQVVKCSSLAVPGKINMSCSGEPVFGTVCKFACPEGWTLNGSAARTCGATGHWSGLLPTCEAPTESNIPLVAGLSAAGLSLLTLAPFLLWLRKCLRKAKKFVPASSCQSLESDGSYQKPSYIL

COP(=S)(OC)Oc1ccc([N+](=O)[O-])cc1
inactive: [2] | [3] | [4] | [5] | [6] | [7] | [8] | [9] | [11]
active: [1] 33.1 µM | [10] 8.4 µM | [12] 33.8 µM | [13] 17.4 µM

CCC(C)(C)C(=O)OC1=C(c2ccc(Cl)cc2Cl)C(=O)OC12CCCCC2
active: [1] 33.9 µM | [2] 24.7 µM | [3] 32.3 µM | [5] 32.6 µM | [6] 29.2 µM | [10] 19.9 µM | [11] 31 µM | [12] 29.4 µM | [19] 15.1 µM | [13] 11 µM
inactive: [14] | [7] | [15] | [16] | [17] | [18]

CCCN(CCC)c1c([N+](=O)[O-])cc(C(F)(F)F)cc1[N+](=O)[O-]
active: [3] 33 µM | [6] 29.1 µM | [8] 10.6 µM | [19] 24.7 µM
inactive: [1] | [2] | [5] | [7] | [9] | [10] | [11] | [13]

[2H]C1([2H])[n+]2ccccc2-c2cccc[n+]2C1([2H])[2H]
inactive: [1] | [2] | [3] | [5] | [7] | [16] | [9] | [10] | [11] | [19] | [13]
active: [6] 31.7 µM

CCc1ccc(C(=O)NN(C(=O)c2cc(C)cc(C)c2)C(C)(C)C)cc1
active: [1] 20 µM
inactive: [2] | [3] | [5] | [14] | [20] | [6] | [7] | [8] | [15] | [16] | [17] | [9] | [10] | [11] | [13]

COC(=O)c1ccccc1S(=O)(=O)NC(=O)Nc1nc(C)nc(OC)n1
inactive: [1] | [2] | [3] | [5] | [14] | [20] | [6] | [8] | [17] | [9] | [18] | [10] | [11] | [12] | [13]

OCCOc1ccccc1
inactive: [1] | [2] | [3] | [5] | [20] | [6] | [7] | [8] | [15] | [16] | [17] | [9] | [18] | [10] | [11] | [19] | [13]
